PubChem BioAssay (NCI)
This is part of a sample that, as a whole, favours compounds with a hit. Of some 83,000 tested, about 20% had one in any assay.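 Percent growth is the endpoint: 0 to 100 indicates growth inhibition (40 means 60% inhibition), 0 means no net growth, and negative values indicate cell death.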 Activity calls are given as the source filed them. Rule for the calls: active = growth percent below 10; inactive = the rest.

These compounds were tested on SNB-19 CNS (assay: NCI-60 one-dose screen, 48 h (100 = growth as untreated, 0 = no growth, -100 = all killed)). Conditions: 10 µM unless noted.

SMILES | growth
COCCn1cc(-c2csc(-c3c[nH]c4ccccc34)n2)c2cccnc21 | 65.5% (inactive)
CCN(CC)c1ccc(-c2cc(-c3cc(OC)c(OC)c(OC)c3)nc(N3CCC(O)CC3)c2C#N)cc1 | 15.4% (inactive)
CN1C(=O)/C(=C/c2ccc(C(=O)Nc3ncc(Cc4cccc(C(F)(F)F)c4)s3)cc2)SC1=S | 61.5% (inactive)
Nc1ncnc2c1N=C(c1ccc(Cl)cc1)CC(c1cccc(Nc3ccnc4cc(Cl)ccc34)c1)N2 (centres undefined) | 79.6% (inactive)
COCCn1cc(-c2nc(-c3cc4cccnc4n3C)cs2)c2ccccc21 | 63.5% (inactive)
COC(=O)[C@]1(C)CCC[C@]2(C)[C@H]3C[C@@H]4[C@H]5[C@@H]6CC/C(=N\OCC/C(N)=N/O)[C@H]5[C@@]3(CC[C@H]21)CC4(C(C)C)O6 | 89.4% (inactive)
Cc1cccc(-c2nc(C(C)C)sc2-c2ccnc(NCCCNS(=O)(=O)c3ccc(Cl)cc3)c2)c1 | 89.6% (inactive)
O=C(/C=C/C12c3ccccc3C(c3ccccc31)C1C(=O)NC(=O)C12)c1ccc(Cl)cc1Cl (centres undefined) | 27% (inactive)
CC(C)(C)CC(C)(C)Nc1c(-c2c(O)c3ccccc3oc2=O)nc2sc3ccccc3n12 | 26.1% (inactive)
CN(C)CCC(CCN(C)C)(C(=O)O)c1ccccc1 | 101% (inactive)
Cn1c(=O)[nH]c(=O)c2nc3c(nc21)-c1ccccc1C3=O | 98.1% (inactive)
C=C(c1ccc(C(=O)O)c(F)c1)c1cc2c(cc1C)C(C)(C)CCC2(C)C | 86.8% (inactive)
C=C1C(=O)O[C@H]2[C@H]1CC/C(COC(=O)C(=O)c1c[nH]c3ccc(Cl)cc13)=C\CC[C@@]1(C)O[C@@H]21 | -71.6% (active)
N#Cc1c(-c2ccc(Br)cc2)nc2c(N=Nc3ccc(S(N)(=O)=O)cc3)c(N)nn2c1N | 61.6% (inactive)
CCN(CC)CCN1C(=O)c2c(c3c4ccccc4[nH]c3c3ccc4ccccc4c23)C1=O | 84.9% (inactive)
O=C(/C=C/c1ccccc1)N(C1CCCCC1)C1CCCCC1 | 87.7% (inactive)
CC1(C)CC[C@]2(CO)CC[C@]3(C)[C@](O)([C@H](O)C[C@@H]4[C@@]5(C)CCCNC(C)(C)[C@@H]5CC[C@]43C)[C@@H]2C1 | 103% (inactive)

SMILES | growth
Nc1nc(N(Cc2ccccc2)c2ccccc2)c2cn[nH]c2n1 | 68.1% (inactive)
CN1CC(c2ccc(Br)cc2)C(C(=O)c2ccc(Br)cc2)C12C(=O)Nc1ccccc12 (centres undefined) | 85.1% (inactive)
Nc1nc(C(=O)N/N=C/c2ccc(F)cc2)nn1-c1ccc(S(N)(=O)=O)cc1 | 95.2% (inactive)
COc1ccc(-c2nc(SCC(=O)Nc3nc4ccc(C)cc4s3)[nH]c(=O)c2C#N)cc1OC | 101% (inactive)
CNC(=O)NCC1OC(n2cnc3c(NC(=O)Nc4ccccc4)ncnc32)C2OC(=O)CC12 (centres undefined) | 103% (inactive)
COc1ccc(NC(=O)c2ccc(Nc3ncnc4c3cnn4-c3cccc(F)c3)cc2)cc1 | 94.7% (inactive)
CC(C)NS(=O)(=O)/N=C1\NC(=O)NC1=C(Cl)Cl | 94.3% (inactive)
Cc1ccc2cnc(N)c(C#Cc3cc(C(=O)Nc4ccc(CN5CCN(C)CC5)c(C(F)(F)F)c4)cnc3C)c2c1 | 17.4% (inactive)
Cc1nn(-c2ccc([N+](=O)[O-])cc2)c2ncnc(N/N=C/c3ccccc3O)c12 | 18% (inactive)
CC(C)(C)OC(=O)CN1CCc2c(sc3ncnc(N4CCN(c5ccc(F)cc5)CC4)c23)C1 | 88% (inactive)
COC(=O)[C@@]1(C)CC[C@]2(C)CC[C@]3(C)C4=CC=C5C(=CC(=O)C(O)=C5C)[C@]4(C)[C@@H](O)C[C@@]3(C)[C@@H]2C1 | 22.9% (inactive)
Cc1cc(Cl)nc(N2CCN(CCNc3ccnc4cc(Cl)ccc34)CC2)n1 | 79.9% (inactive)
Cc1ccc(C)c2c1sc1nc(N3CCOCC3)c(C#N)c(=O)n12 | 96.3% (inactive)
COc1ccc2c(c1)CC[C@@H]1[C@@H]2CC[C@]2(C)c3c(cc(C#N)c4c3sc3ccccc34)C[C@@H]12 | 104% (inactive)
C=C1C(=O)O[C@H]2[C@H]1CC/C(COC(=O)NCc1ccc(Cn3c(=O)sn(-c4ccc(I)cc4)c3=O)cc1)=C\CC[C@@]1(C)O[C@@H]21 | 107% (inactive)
O=C(O)CC(C(=O)O)/C(=C\c1ccccc1)c1ccccc1 (centres undefined) | 109% (inactive)
CCN(CC)CCOc1ccc(Nc2ncc3cc(-c4c(Cl)cccc4Cl)c(=O)n(CCOC)c3n2)cc1 | 18.4% (inactive)
